Active and inactive are the calls of the source. Unless noted, the rule behind the calls is not given here.
Legend:
[1] = compound effects on lung adenocarcinoma cell viability – A549, calcein-AM fluorescence, 48 h, basal, profiling panel (AID 1162); settings: higher = more signal; note: test concentration not given here
[2] = compound effects on differentiated 3T3-L1 adipocyte viability – cell-based, 3T3-L1 adipocytes, calcein-AM fluorescence, 48 h, basal, profiling panel (AID 1163); settings: 3T3-L1 adipocytes viability, higher = more signal; note: test concentration not given here
[3] = compound effects on hepatocellular carcinoma cell viability – HepG2, calcein-AM fluorescence, 48 h, basal, profiling panel (AID 1164); settings: higher = more signal; note: test concentration not given here
[4] = compound effects on multiple myeloma cell viability – MM1S, calcein-AM fluorescence, 48 h, basal, profiling panel (AID 1165); settings: higher = more signal;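 note: viability of MM1S multiple myeloma cells under basal unstimulated conditions; test concentration not given here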
[5] = calcein-AM signal in unstimulated myeloma cells – cell-based, calcein-AM fluorescence, 48 h, PK04 Diversity Set, profiling panel (AID 1166); settings: RPMI8226 myeloma viability, higher = more signal;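 note: cells grown under basal conditions without added stimulus; test concentration not given here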
[6] = JC-1 mitochondrial signal, unstimulated HepG2 cells – cell-based, JC-1 fluorescence, 24 h, 100 nL compound, profiling panel (AID 1167); settings: HepG2 mitochondrial potential, higher = more signal; note: test concentration not given here
[7] = JC-1 mitochondrial signal, unstimulated adipocytes – cell-based, JC-1 fluorescence, 3T3-L1 adipocytes, 24 h, 100 nL compound, profiling panel (AID 1168); settings: JC-1 mitochondrial fluorescence, higher = more signal, called active from +8 up or from −8 down; note: test concentration not given here
[8] = JC-1 mitochondrial signal, unstimulated myeloma cells – cell-based, JC-1 fluorescence, RPMI8226, 24 h, 100 nL compound, profiling panel (AID 1169); settings: JC-1 mitochondrial potential fluorescence, higher = more signal; note: test concentration not given here
[9] = JC-1 mitochondrial signal, unstimulated MM1S myeloma – cell-based, JC-1 fluorescence, 24 h, 100 nL compound, profiling panel (AID 1170); settings: MM1S mitochondrial potential, higher = more signal; note: test concentration not given here
[10] = resazurin metabolic signal in A549 cells – cell-based, resazurin fluorescence, 24 h, PK04 Diversity Set, profiling panel (AID 1171); settings: A549 viability, higher = more signal, called active from +8 up or from −8 down; note: test concentration not given here
[11] = resazurin metabolic signal in HepG2 cells – cell-based, resazurin fluorescence, 24 h, PK04 Diversity Set, profiling panel (AID 1172); settings: HepG2 viability, higher = more signal; note: test concentration not given here
[12] = budding yeast growth changes without added modifier – OD600, strain BY4716, 24 h, basal condition, primary screen (AID 1173); settings: S. cerevisiae BY4716 growth, OD600, 24 h; higher = more signal, called active from +8 up or from −8 down
[13] = viability profiling in MM1S myeloma cells – cell-based, resazurin fluorescence, basal, 24 h, PK04 Diversity Set, profiling panel (AID 1174); settings: higher = more signal, called active from +8 up or from −8 down; note: test concentration not given here
[14] = molecular target: Dihydroorotate dehydrogenase (quinone), mitochondrial (Plasmodium falciparum (isolate 3D7)) (UniProt Q08210); assay: inhibition of P. falciparum DHODH – biochemical, C-terminal His tag, absorbance 600 nm, primary screen (AID 1175); settings: PfDHODH enzyme, DCIP absorbance 600 nm; higher = more signal, called active from +8 up or from −8 down;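 note: recombinant parasite enzyme with a five histidine tag at its C terminus; test concentration not given here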
Sequence of Dihydroorotate dehydrogenase (quinone), mitochondrial (Plasmodium falciparum (isolate 3D7)) (Q08210 whole entry, looked up): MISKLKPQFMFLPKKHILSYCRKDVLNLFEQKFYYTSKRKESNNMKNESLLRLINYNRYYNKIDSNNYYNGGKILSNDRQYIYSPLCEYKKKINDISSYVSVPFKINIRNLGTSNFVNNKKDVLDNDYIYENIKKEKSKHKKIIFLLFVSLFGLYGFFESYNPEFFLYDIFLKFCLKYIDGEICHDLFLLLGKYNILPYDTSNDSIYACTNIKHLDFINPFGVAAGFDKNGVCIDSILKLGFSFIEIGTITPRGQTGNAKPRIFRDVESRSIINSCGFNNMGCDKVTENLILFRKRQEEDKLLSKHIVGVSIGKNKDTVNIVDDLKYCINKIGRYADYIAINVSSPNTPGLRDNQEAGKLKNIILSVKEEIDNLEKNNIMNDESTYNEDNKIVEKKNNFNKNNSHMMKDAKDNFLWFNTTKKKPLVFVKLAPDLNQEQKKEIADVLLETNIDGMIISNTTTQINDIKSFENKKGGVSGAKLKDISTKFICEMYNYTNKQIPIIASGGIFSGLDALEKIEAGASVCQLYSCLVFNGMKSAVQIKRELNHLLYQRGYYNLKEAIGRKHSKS

[15] = inhibition of PAO1 biofilm formation – strain PAO1, LB-PBS medium, absorbance 600 nm, primary screen (AID 1176); note: test concentration not given here; settings: P. aeruginosa PAO1 growth/biofilm, A600, 12 h; higher = more signal
[16] = growth modulation of vineyard yeast isolate – strain RM11-1a, OD600, basal, 24 h, primary screen (AID 1177);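 note: cultures grown under basal conditions with no added stressor; test concentration not given here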; settings: S. cerevisiae RM11-1a growth, OD600, 24 h; higher = more signal, called active from +8 up or from −8 down
[17] = growth of efflux-deficient E. coli DRC39 – strain DRC39, OD650, 24 h, E. coli filamentation inducers, primary screen (AID 1178);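 note: growth measured as culture turbidity by optical density at 650 nm; test concentration not given here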; settings: E. coli DRC39 acrAB, higher = more signal, called active from +8 up or from −8 down
[18] = growth of efflux-deficient E. coli DRC39 – strain DRC39, OD650, 48 h, E. coli filamentation inducers, primary screen (AID 1179);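 note: screen aims at cell division blockers that make cells filament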; settings: E. coli DRC39 delta-acrAB growth, higher = more signal, called active from +8 up or from −8 down
[19] = viability profiling in RPMI8226 myeloma cells – cell-based, resazurin fluorescence, basal, 24 h, PK04 Diversity Set, profiling panel (AID 1180); settings: higher = more signal;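 note: RPMI8826 multiple myeloma cell line at 5000 cells per well; test concentration not given here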
[20] = molecular target: E3 ubiquitin-protein ligase XIAP (Homo sapiens) (UniProt P98170); assay: small molecules binding XIAP protein – biophysical, small-molecule microarray, fluorescence 635 nm, primary screen (AID 1181); settings: higher = more signal;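 note: score merges 667 nm emission and signal to noise over triplicate slides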
Sequence of E3 ubiquitin-protein ligase XIAP (Homo sapiens) (P98170 whole entry, looked up): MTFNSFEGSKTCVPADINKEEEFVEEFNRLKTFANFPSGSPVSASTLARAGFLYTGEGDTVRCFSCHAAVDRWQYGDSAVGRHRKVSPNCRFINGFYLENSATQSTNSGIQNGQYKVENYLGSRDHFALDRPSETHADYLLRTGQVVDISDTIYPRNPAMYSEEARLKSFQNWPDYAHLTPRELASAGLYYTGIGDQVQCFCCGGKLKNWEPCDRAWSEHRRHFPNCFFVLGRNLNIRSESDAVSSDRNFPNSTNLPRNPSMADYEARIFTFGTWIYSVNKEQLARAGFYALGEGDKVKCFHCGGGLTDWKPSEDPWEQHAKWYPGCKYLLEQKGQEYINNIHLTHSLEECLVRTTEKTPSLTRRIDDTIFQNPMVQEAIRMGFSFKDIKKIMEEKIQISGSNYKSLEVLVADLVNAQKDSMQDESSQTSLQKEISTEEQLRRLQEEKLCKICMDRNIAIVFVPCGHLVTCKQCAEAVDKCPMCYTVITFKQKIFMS

COc1ccc([Si](C)(C)[C@H]2[C@H](CC(=O)N3CCC[C@H]3CO)O[C@@]3(C(=O)N(Cc4cccc(N5CCCCC5=O)c4)c4ccccc43)[C@@H]2C)cc1
z-score [1]: 0.239 | z-score [2]: 0.112 | z-score [3]: -0.134 | z-score [4]: -2.65 | z-score [5]: -3.15 | z-score [6]: 2.8 | z-score [7]: 0.0592 (inactive) | z-score [8]: -0.893 | z-score [9]: 0.286 | z-score [10]: 0.423 (inactive) | z-score [11]: 0.276 | z-score [12]: -0.953 (inactive) | z-score [13]: -0.0453 (inactive) | composite z-score [14]: -3.28 (inactive) | z-score [15]: -0.234 (inactive) | z-score [16]: 0.64 (inactive) | z-score [17]: 0.957 (inactive) | z-score [18]: 0.965 (inactive) | z-score [19]: -0.185 | composite z-score [20]: -0.0126

C=CCNC(=O)[C@H]1[C@@H]2C(=O)O[C@@H](c3ccccc3)[C@@H](c3ccccc3)N2[C@@H](c2ccc(O)cc2)[C@]12C(=O)N(C(=O)OCCOC)c1ccc(C#Cc3ccc(OC)cc3)cc12
z-score [1]: -0.98 | z-score [2]: -1.44 | z-score [3]: 0.147 | z-score [4]: -1.26 | z-score [5]: -1.2 | z-score [6]: -1.62 | z-score [7]: 0.202 (inactive) | z-score [8]: -0.625 | z-score [9]: -0.804 | z-score [10]: -0.0733 (inactive) | z-score [11]: 0.267 | z-score [12]: 0.469 (inactive) | z-score [13]: -0.466 (inactive) | composite z-score [14]: -0.208 (inactive) | z-score [15]: 0.485 (inactive) | z-score [16]: 0.539 (inactive) | z-score [17]: -1.2 (inactive) | z-score [18]: -0.844 (inactive) | z-score [19]: -0.772 | composite z-score [20]: -0.0427

COC(=O)C(CC#Cc1ccc2c(c1)[C@]1(C(=O)N2)[C@H](C(=O)N2CCCCCCC2)[C@H]2C(=O)O[C@H](c3ccccc3)[C@H](c3ccccc3)N2[C@@H]1c1ccc(OCCO)cc1)C(=O)OC
z-score [1]: -0.369 | z-score [2]: 0.231 | z-score [3]: 0.0259 | z-score [4]: -0.236 | z-score [5]: 0.164 | z-score [6]: -0.738 | z-score [7]: -2.32 (inactive) | z-score [8]: -1.04 | z-score [9]: -1.44 | z-score [10]: 1.29 (inactive) | z-score [11]: 0.883 | z-score [12]: 1.43 (inactive) | z-score [13]: 0.229 (inactive) | composite z-score [14]: -1.22 (inactive) | z-score [15]: 2.05 (inactive) | z-score [16]: 0.415 (inactive) | z-score [17]: 0.0679 (inactive) | z-score [18]: -0.878 (inactive) | z-score [19]: 0.0283 | composite z-score [20]: 2.59

OCCCc1cc[n+](Cc2cc3c(cc2Br)OCO3)cc1
z-score [1]: -0.322 | z-score [2]: 0.504 | z-score [3]: -0.325 | z-score [4]: 0.4 | z-score [5]: -0.419 | z-score [6]: 0.138 | z-score [7]: 0.506 (inactive) | z-score [8]: -0.437 | z-score [9]: 1.39 | z-score [10]: -0.298 (inactive) | z-score [11]: -0.0125 | z-score [12]: -0.486 (inactive) | z-score [13]: 0.463 (inactive) | composite z-score [14]: -0.22 (inactive) | z-score [15]: -0.653 (inactive) | z-score [16]: -0.126 (inactive) | z-score [17]: 0.311 (inactive) | z-score [18]: -0.0111 (inactive) | z-score [19]: 0.275 | composite z-score [20]: -0.0931

[N-]=[N+]=NCc1ccccc1[C@H]1OC(c2ccc(OCCCO)cc2)=N[C@@]1(Cc1ccccc1N=[N+]=[N-])C(=O)O
z-score [1]: -0.374 | z-score [2]: -1.69 | z-score [3]: 0.312 | z-score [4]: -0.934 | z-score [5]: -0.984 | z-score [6]: -2.04 | z-score [7]: 0.0914 (inactive) | z-score [8]: -0.763 | z-score [9]: -0.596 | z-score [10]: 0.216 (inactive) | z-score [11]: 0.539 | z-score [12]: -4.15 (inactive) | z-score [13]: 0.119 (inactive) | composite z-score [14]: -0.862 (inactive) | z-score [15]: 0.535 (inactive) | z-score [16]: -0.123 (inactive) | z-score [17]: -0.539 (inactive) | z-score [18]: -0.779 (inactive) | z-score [19]: -0.0412 | composite z-score [20]: 0.166

C=CCNC(=O)[C@H]1[C@@H]2C(=O)O[C@@H](c3ccccc3)[C@@H](c3ccccc3)N2[C@@H](c2ccc(OCCO)cc2)[C@]12C(=O)N(C(=O)OCCOC)c1ccc(C#CCC(C(=O)OC)C(=O)OC)cc12
z-score [1]: 1.32 | z-score [2]: 0.0681 | z-score [3]: 0.811 | z-score [4]: 0.495 | z-score [5]: -0.749 | z-score [6]: -0.517 | z-score [7]: 0.566 (inactive) | z-score [8]: -0.82 | z-score [9]: -1.58 | z-score [10]: -0.0048 (inactive) | z-score [11]: -0.181 | z-score [12]: 1.71 (inactive) | z-score [13]: -0.374 (inactive) | composite z-score [14]: 0.0899 (inactive) | z-score [15]: 1.5 (inactive) | z-score [16]: 2.76 (inactive) | z-score [17]: 0.321 (inactive) | z-score [18]: 0.475 (inactive) | z-score [19]: -1.31 | composite z-score [20]: 0.0899

[N-]=[N+]=Nc1ccccc1C[C@@]1(C(=O)NCC(O)CO)N=C(c2ccc(OCCCO)cc2)O[C@@H]1c1ccccc1N=[N+]=[N-] (stereo not given in full)
z-score [1]: -3.97 | z-score [2]: -0.0164 | z-score [3]: -4.63 | z-score [4]: -3.55 | z-score [5]: -3.85 | z-score [6]: -2 | z-score [7]: -0.264 (inactive) | z-score [8]: -1.21 | z-score [9]: -1.34 | z-score [10]: -3.27 (inactive) | z-score [11]: -2.15 | z-score [12]: -1.75 (inactive) | z-score [13]: -2.42 (inactive) | composite z-score [14]: 0.791 (inactive) | z-score [15]: 0.122 (inactive) | z-score [16]: 0.629 (inactive) | z-score [17]: 0.2 (inactive) | z-score [18]: -0.456 (inactive) | z-score [19]: -2.25 | composite z-score [20]: 0.0651

CC(C)(C)OC(=O)CC[C@@]1(C(N)=O)N=C(c2ccc(OCCCO)cc2)O[C@@H]1c1ccccc1CN=[N+]=[N-]
z-score [1]: 0.105 | z-score [2]: -0.288 | z-score [3]: 0.886 | z-score [4]: 0.0855 | z-score [5]: 0.116 | z-score [6]: -1.08 | z-score [7]: -0.216 (inactive) | z-score [8]: 0.698 | z-score [9]: -0.829 | z-score [10]: 0.112 (inactive) | z-score [11]: 0.372 | z-score [12]: -0.0901 (inactive) | z-score [13]: -0.599 (inactive) | composite z-score [14]: -1 (inactive) | z-score [15]: 0.122 (inactive) | z-score [16]: 0.0861 (inactive) | z-score [17]: -0.0622 (inactive) | z-score [18]: 0.131 (inactive) | z-score [19]: -0.17 | composite z-score [20]: 0.119

Reference: PubChem BioAssay
